Source: article PMC4336329 (PLoS ONE, 2015)
The campaign covered roughly 310,000 compounds. About 14,000 (4.5%) showed an effect of 50% or more. The effect is printed as a negative number. The sample as a whole holds a higher share of strong results than the screen did.

target: human ether-à-go-go-related gene (hERG) potassium channel (human, UniProt Q12809); experiment: primary screen, population patch clamp on CHO cells stably expressing hERG; higher = less effect of the substance
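Also: peak tail current of the secondary pulse compared with the same well before compound.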

Chain of human ether-à-go-go-related gene (hERG) potassium channel (Q12809 whole entry, looked up): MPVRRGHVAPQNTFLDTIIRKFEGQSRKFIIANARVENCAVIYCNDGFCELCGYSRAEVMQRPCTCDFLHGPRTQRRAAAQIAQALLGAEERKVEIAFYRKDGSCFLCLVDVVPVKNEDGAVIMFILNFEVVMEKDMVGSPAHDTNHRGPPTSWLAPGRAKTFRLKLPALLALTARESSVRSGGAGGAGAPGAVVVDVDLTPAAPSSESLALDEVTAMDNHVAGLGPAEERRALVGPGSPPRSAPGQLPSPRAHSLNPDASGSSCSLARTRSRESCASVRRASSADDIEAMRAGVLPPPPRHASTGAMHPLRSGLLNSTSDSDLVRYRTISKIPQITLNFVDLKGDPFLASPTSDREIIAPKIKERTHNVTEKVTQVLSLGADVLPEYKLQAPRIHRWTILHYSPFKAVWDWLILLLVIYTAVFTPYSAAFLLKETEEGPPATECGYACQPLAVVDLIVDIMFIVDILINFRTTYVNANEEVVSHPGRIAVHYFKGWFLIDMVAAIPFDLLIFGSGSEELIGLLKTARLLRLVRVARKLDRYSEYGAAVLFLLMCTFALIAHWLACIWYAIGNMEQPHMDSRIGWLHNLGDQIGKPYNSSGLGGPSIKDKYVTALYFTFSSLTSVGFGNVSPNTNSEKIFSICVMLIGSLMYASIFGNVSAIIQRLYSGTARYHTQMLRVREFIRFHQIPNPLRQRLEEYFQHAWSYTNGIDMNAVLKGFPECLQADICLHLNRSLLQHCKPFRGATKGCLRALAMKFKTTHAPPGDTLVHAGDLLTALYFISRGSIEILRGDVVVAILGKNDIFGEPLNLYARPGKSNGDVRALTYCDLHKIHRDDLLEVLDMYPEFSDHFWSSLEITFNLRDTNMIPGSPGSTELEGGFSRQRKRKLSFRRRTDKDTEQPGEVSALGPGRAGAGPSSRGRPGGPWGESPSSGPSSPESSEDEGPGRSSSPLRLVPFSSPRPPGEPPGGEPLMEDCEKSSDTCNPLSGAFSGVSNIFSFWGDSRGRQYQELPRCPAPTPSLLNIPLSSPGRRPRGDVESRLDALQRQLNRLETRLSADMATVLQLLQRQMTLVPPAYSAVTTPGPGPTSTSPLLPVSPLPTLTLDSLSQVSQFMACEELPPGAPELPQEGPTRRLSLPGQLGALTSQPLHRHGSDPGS

| Structure (SMILES) | hERG current change (%, negative = inhibition) at 10uM [%] |
| --- | --- |
| CNCC(=O)N1CCN(c2ncc(C(F)(F)F)cc2Cl)CC1.Cl | -22.3 |
| C#CC[N+]1(CC#Cc2ccccc2)CCCCC1.[I-] | 2.16 |
| CC(C)=CCN1CCN(CCCc2ccccc2)CC1CCO (stereo not shown) | -26.8 |
| Cc1ccccc1OCCN1CCC(Cc2ccccc2)CC1.O=C(O)C(=O)O | -58.5 |
| O=S(=O)(Nc1nnc(-c2ccccc2)s1)c1ccc(Cl)cc1 | 0.769 |
| CCC(Sc1nccn1C)C(=O)Nc1ccc(Cl)cn1 (stereo not shown) | 5.78 |
| COc1cccc(C2c3[nH]c4ccccc4c3C[C@H]3C(=O)N(c4ccccc4C(=O)NCCCN4CCOCC4)C(=O)N23)c1 (stereo partly shown) | -19.9 |
| CCOC(=O)CN1C(=O)C(O)(CC(=O)c2ccccn2)c2ccccc21 (stereo not shown) | 14.6 |
| CC(C)C(=O)N1CCN(c2ccc(NC(=O)c3ccc(Br)o3)cc2)CC1 | -0.0806 |
| O=C(c1ccccc1)N1CCN(CCc2ccccc2)CC1 | -43.6 |
| CCOc1ccc2nc(SCC(=O)NCc3ccc4c(c3)OCO4)[nH]c2c1 | -24.2 |
| O=C(Nc1nccs1)c1cc(Cl)ccc1[N+](=O)[O-] | -9.55 |
| O=C(COc1ccccc1)NC1CCN(Cc2ccccc2)CC1 | -50.4 |
| COC(=O)c1ccc2c(=O)n(CCN3CCOCC3)c(SCC(=O)Nc3ccccc3Cl)nc2c1 | -33.4 |
| Cc1ccccc1OCC(=O)N1CCCCCCC1 | 1.22 |
| CCOc1ccc(-c2nnc(N3CCOCC3)c3ccccc23)cc1 | -69.6 |
| O=C(CSCc1ccc(Cl)cc1)Nc1nccs1 | 6.08 |
| Cc1ccc(-c2noc(CSc3nnc(-c4ccncc4)n3-c3ccc(F)cc3)n2)cc1 | -10.3 |
| O=C(c1ccc2c(c1)OCO2)C1CCCN(Cc2cn[nH]c2-c2ccccc2)C1 (stereo not shown) | -72.2 |
| Cc1occc1-c1nnc(SCC(=O)NC(C)(C)C)n1C(C)c1ccccc1 (stereo not shown) | -11.8 |
| CC(=O)c1cccc(NC(=O)C(C)OC(=O)CN2C(=O)NC(C)(C)C2=O)c1 (stereo not shown) | 23.8 |
| O=C(NCCC(=O)N(CCc1ccccc1)Cc1ccccc1)c1ccc(Br)cc1 | -44.9 |

| Structure (SMILES) | hERG current change (%, negative = inhibition) at 10uM [%] |
| --- | --- |
| O=C(/C=C/c1ccc(F)cc1)N1CCCN(C(=O)/C=C/c2ccc(F)cc2)CC1 | -75.6 |
| CCc1ccc(C(=O)COC(=O)CNC(=O)CNC(=O)Cc2ccccc2)cc1 | 9.36 |
| O=C(c1ccc(Cl)c(S(=O)(=O)N2CCCC2)c1)N1CCN(c2ccccc2)CC1 | -8.69 |
| COc1ccc(OCC(=O)Nc2ccccc2Cl)cc1 | 13.7 |
| COc1cc(/C=C/C(=O)OCC(=O)Nc2sc3c(c2C#N)CCC(C)C3)ccc1OCC#N (stereo not shown) | 12.1 |
| O=C(CNS(=O)(=O)c1ccc(F)cc1)N1CCN(c2ccc(F)cc2)CC1 | -51.7 |
| Cc1cccc(N2CCN(CC(=O)Nc3ccccc3[N+](=O)[O-])CC2)c1C | -0.256 |
| CCCNC(=O)c1onc(CSc2ccc(Cl)cc2)c1C(=O)NCC1CC1 | -8.67 |
| CCN(CC(=O)Nc1ccc2c(c1)OCCO2)C(=O)/C=C/c1ccc(F)cc1 | -7.2 |
| C/C(=N/NC(=O)c1ccco1)c1cccc(NC(=O)c2ccc(C)s2)c1 | 1.1 |
| CC(=O)Nc1ccc(/C=N/N2CCCCC2)cc1 | 16.5 |
| O=C(COC(=O)c1ccccc1F)NNC(=O)c1ccccc1 | 8.17 |
| Cc1ccc(NC(=O)c2cccc(N3C(=O)C4C5C=CC(C5)C4C3=O)c2)cc1C (stereo not shown) | -7.07 |
| CCOc1cc(NC(=O)CC(C)C)c(OCC)cc1NC(=O)CCn1nnc2ccccc21 | 10.1 |
| COc1cccc(CNS(=O)(=O)c2ccc(S(=O)(=O)N3CCCC3)cc2)c1 | 7.51 |
| CCc1ccccc1OC[C@@H](O)CN[C@H]1CCCc2ccccc21.O=C(O)C(=O)O | -24.7 |
| COC(=O)C1CC(O)CN1C(=O)c1ccco1 (stereo not shown) | 10.6 |
| CCOc1cc(CN2CCCC(N3CCc4ccccc4C3)C2)ccc1O (stereo not shown) | -21.4 |
| CN(CCCNC(=O)CCC(=O)N1CCOc2ccc(Cl)cc21)Cc1ccccc1 | -64.1 |
| COc1ccccc1CNC(=O)c1cc(-c2ccncc2)nc2c(Cl)cccc12 | 10.5 |
| CCOc1ccc(NC(=O)CCN2CCN(S(=O)(=O)c3ccc(OC)cc3)CC2)cc1 | -28.8 |
| CCOc1ccc(-n2c(SCc3ccc(C#N)cc3)nnc2-c2cccnc2)cc1 | -71.9 |

| Structure (SMILES) | hERG current change (%, negative = inhibition) at 10uM [%] |
| --- | --- |
| COc1cccc(NC(=O)CN(C)C(=O)c2ccc3c(c2)CC(c2ccccc2)OC3=O)c1 (stereo not shown) | -66.9 |
| CCOC(=O)N1CCN(S(=O)(=O)c2cc(-c3nn4c(C)nnc4c4ccccc34)ccc2C)CC1 | -29 |
| CCNC(=O)c1c(NC(=O)c2cc(-c3cc(C)ccc3O)n[nH]2)sc2c1CCCC2 | 30.5 |
| CN(C)/C=N/c1[nH]ncc1C#N | 16 |
| CCN(CC(=O)Nc1cc(OC)ccc1OC)Cc1nc2ccccc2c(=O)[nH]1 | -8.33 |
| COc1ccc(NC(=S)N2CCC(NC(=O)c3ccco3)CC2)cc1 | -6.59 |
| O=C(Nc1cccc(-c2cccc(Cl)c2)c1)C1CCN(CC2CCOC2)CC1 (stereo not shown) | -77.2 |
| O=C(Nc1ccc(N2CCOCC2)cc1)c1cccc(S(=O)(=O)N2CCCC2)c1 | 1.96 |
| N#Cc1ccsc1NC(=O)CN1CCN(c2ccccc2O)CC1 | -4.95 |
| CC(C)n1nc(C(=O)NNC(=O)c2ccc(OC(F)F)cc2)c2ccccc2c1=O | -76.3 |
| O=C(N/N=C/c1cccc2ccccc12)c1ccccc1Cl | 8.63 |
| Cc1ccc(-c2nn(CC(=O)NN3CCOCC3)c(=O)c3ccccc23)cc1 | -1.66 |
| CCOC(=O)c1cc(C#N)c(C)nc1N(CC)CC | -3.53 |
| O=[N+]([O-])c1ccc(-c2c(O)c3ccccc3c3nc4ccccc4nc23)cc1 | 18 |
| COc1ccc(N/C=C/C(=O)c2ccc(Cl)cc2)cc1 | -13.7 |
| O=C(COC(=O)c1cc([N+](=O)[O-])ccc1N1CCOCC1)NCc1ccc(Cl)cc1Cl | -63 |
| CCCCCn1c(SCC(=O)OCC)nc2cc(C(=O)NCc3ccco3)ccc2c1=O | 2.51 |
| CCOc1ccc(OCCC(=O)OC(C)C(=O)Nc2ccc(C(C)=O)cc2)cc1 (stereo not shown) | 8.72 |
| COC(=O)c1[nH]c2ccc(Cl)cc2c1NC(=O)C1CC1 | 17.1 |
| Cc1ccc(OCc2nnc(SCc3ccc(C#N)cc3)n2-c2ccc(C)cc2)cc1 | -29.6 |
| Cn1c(=S)[nH]c2c(c1=O)C(C)(C)Cc1ccccc1-2 | 10.9 |
| COc1ccccc1N1CCN(C(=O)COc2ccc(Cl)cc2)CC1 | -68.5 |

| Structure (SMILES) | hERG current change (%, negative = inhibition) at 10uM [%] |
| --- | --- |
| CCCn1nnnc1SCC(=O)Nc1cccc(NC(=O)c2ccco2)c1 | -34.8 |
| COCCNc1nnnc2c1sc1nc(N3CCOCC3)c3c(c12)CC(C)(C)OC3 | -7.85 |
| CC1Cc2ccccc2N1C(=O)COC(=O)CNC(=O)c1ccc(Br)o1 (stereo not shown) | -60.2 |
| COc1ccc(CCN(C)Cc2c(O)ccc3cc(Br)ccc23)cc1OC | -59.5 |
| COc1ccc(/C=C(/NC(=O)c2ccccc2)C(=O)N2CCCC2)cc1 | 2.89 |
| CCN(CCCNC(=O)C1CCN(S(=O)(=O)CC)CC1)c1cccc(C)c1 | -40.4 |
| CC1CCN(CCCCOc2cccc(C(C)C)c2)CC1.O=C(O)C(=O)O | -71.7 |
| O=C(NCCN1CCN(c2ccccc2)CC1)C1(S(=O)(=O)c2ccc(Cl)cc2)CC1 | -50.2 |
| CN(CC(=O)OCC(=O)c1c(N)n(C)c(=O)n(C)c1=O)S(=O)(=O)c1ccc(Cl)cc1 | -69.3 |
| Cc1ccc(C2CC(=O)C(C=NCCN3CCN(C(=O)Cc4ccccc4)CC3)=C(O)C2)cc1 (stereo not shown) | -42.8 |
| COc1cccc2c1OCC([C@@H]1C[C@H]3CN(Cc4cccc(Cl)c4)C(=O)[C@]34CCCN14)=C2 | -45.2 |
| CSc1nsc(SCC(=O)Nc2nc3ccccc3s2)n1 | 9.66 |
| CNc1nc(C)nc(-n2nc(C)cc2C)n1 | 15.8 |
| CCOC(=O)C1(Cc2cccc(F)c2)CCN(CC(O)CO)CC1 (stereo not shown) | 14.5 |
| CNC(=O)CSCCn1c(SCC(=O)NC)nc2ccccc2c1=O | 13.1 |
| O=C(Cn1c(NCCO)nc2ccccc21)NCCc1ccc(F)cc1 | 10.6 |
| COc1ccc(-c2csc(N(CCCN3CCOCC3)C(=O)CCl)n2)cc1.Cl | 3.28 |
| COCCNC(=O)c1ccc2c(Cl)c3c(nc2c1)CCC3 | -30.2 |
| N#CC1=C(N)OC2=C(C(=O)CCC2)[C@]12C(=O)N(CC(N)=O)c1ccccc12 | 4.73 |
